# Experimental data: PubChem BioAssay AID1239 (SRMLSC, 2008)
# In all, about 190,000 compounds went through this assay and about 3,100 (1.6%) were called active. This is one part of a sample in which actives are shown more often than they occur. A number with no mark means an inactive call. No stated cut-off is given here; in the data, active means fold change above about 3.3; inconclusive means no clear call, values can overlap the other calls; inactive means below that.
# Test: activators of NF-kB expression in neurons, primary screen, cell-based, HTS (AID 1239)
# Details: human neuronal cells, NF-kB reporter expression; at 12.5 µM; active compounds read high
row,Compound,fold change
1,NS(=O)(=O)c1ccc(Nc2nc(-c3ccccc3)cs2)cc1,1.18
2,Cc1ccc(S(=O)(=O)N(NC2=NS(=O)(=O)c3ccccc32)C(=O)c2ccccc2)cc1,1.06
3,COc1ccc(N(C)S(=O)(=O)c2cccc3nsnc23)cc1,1.25
4,CN(NC(=O)c1ccccc1)c1nc2ccccc2nc1C(F)(F)F,1.32
5,NS(=O)(=O)c1cccc(NC(=O)COC(=O)/C=C/c2ccco2)c1,1.19
6,CCNc1nc(-c2cc3ccccc3o2)cs1,1.19
7,CC(NC(=O)COC(=O)c1ccc(Cl)cc1O)c1ccc(F)cc1 (stereo not drawn),1.15
8,COc1cc(S(=O)(=O)N2CCOCC2)ccc1NC(=O)COc1ccc(N(C)S(=O)(=O)c2ccc(C)cc2)cc1,0.76
9,COc1ccc(OCCCC(=O)NCCc2ccccc2)cc1,1.08
10,CCCNS(=O)(=O)c1ccc(CCC(=O)N2CCCC2)cc1,1.25
11,COc1ccccc1C1C2=C(COC2=O)Nc2cc3c(cc21)OCO3 (stereo not drawn),1.19
12,COc1ccc(-c2csc(Nc3ccccn3)n2)cc1,7.56 (active)
13,Nc1ccc(C(=O)NCc2ccccc2)cc1,1
14,Cc1cc(NC(=O)CSCc2ccccc2C)no1,1.25
15,O=C(NCCc1ccccc1)c1ccc(NC2=NC3CS(=O)(=O)CC3S2)cc1 (stereo not drawn),1.1
16,O=C(Nc1ccn(Cc2ccccc2)n1)c1n[nH]c([N+](=O)[O-])c1Cl,3.79 (active)
17,CC1=NN(c2ccccc2)C(=O)C1C(=O)c1ccc([N+](=O)[O-])cc1 (stereo not drawn),0.91
18,O=C1/C(=C/c2cccs2)CCC1C1CCCC1 (stereo not drawn),5.68 (active)
19,Cc1ccc(-c2cn(S(=O)(=O)c3cccc([N+](=O)[O-])c3)nc2N)cc1,1.2
20,Cn1nnnc1SCC(=O)Nc1nc2ccccc2s1,1.74
21,CCCCCc1ccc(-c2ccc(C(=O)O)cc2)nc1,6.88 (active)
22,Cc1nn(C)c(C)c1S(=O)(=O)N1CCC(CO)(Cc2ccc(Cl)cc2)CC1,0.97
23,O=C(Nc1ccccc1)Nc1nc2ccccc2s1,8.18 (active)
24,COC(=O)c1c(NC(=O)CCCC(=O)O)sc2c1CCCCC2,0.98
25,CCN1CCN(C(=O)CN(C)S(=O)(=O)c2ccc3ccccc3c2)CC1,1
26,CCOC(=O)C1(Cc2cccc(OC)c2)CCN(Cc2csc(C(C)=O)c2)CC1,0.84
27,OCCC1CN(Cc2ccc3nsnc3c2)CCN1C1CCCC1 (stereo not drawn),5.55 (active)
28,CC(C)Cc1cc(C(=O)NCCc2ccccc2)no1,3.27
